Test results published in PubChem BioAssay (NCATS).
Several values for one entry are separate records, joined by “and”; a condition that tells them apart may be missing. Equal entries are not always repeated. Inconclusive results are not listed. Activity calls are given as the source filed them. Calls come from the whole dose curve; as a rule, active = well fitted curve in the direction sought with a large enough effect; inconclusive = small, poorly fitted or top-dose-only effect, or another doubt; inactive = no such curve, though single readings can be large; an effect the other way counts as inactive or inconclusive.

Tests used:
[1] = target: Cellular tumor antigen p53 (Homo sapiens) (UniProt P04637); assay: Primary qHTS for small molecule compounds that upregulate eGFP-tagged delta133p53alpha (in N-terminal) cells. (AID 2060322); conditions: NCI-H358 eGFP-delta133p53alpha fluorescence, 24 h; activation: active compounds read high; note: nearly all actives have a fitted effect of over 75% in size;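 for activation: 0% = DMSO vehicle and 100% = reference activator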
Method in brief: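 NCI-H358 cells pre-induced 24 h with 10 ng/ml doxycycline to express N-terminal eGFP-delta133p53alpha, then dosed 24 h at 37C without doxycycline; fixed, Hoechst-stained, GFP intensity by laser scanning cytometry, normalized to DMSO (0%) and 57.5 uM 5-azacytidine (100%).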

[2] = BET inhibitor-based combinations targeting novel dependencies in MECOM-rearranged (r) AML: SET-2 cell line (AID 2202231); conditions: SET-2 AML cells viability, CellTiter-Glo luminescence, 48 h; viability: active compounds read low, concentration not given here; note: nearly all actives have a fitted effect of over 35% in size;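 for viability: plate controls were DMSO treated cells for no effect and wells without cells for full effect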
Method in brief: (§1)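 Each compound was tested at eleven concentrations on cells seeded at 500/well. After two days' incubation, ATP-based luminescence reported viability; responses relative to DMSO and blank wells yielded AUC and cell-line-centred Z-AUC.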

[3] = BET inhibitor-based combinations targeting novel dependencies in MECOM-rearranged (r) AML: OCI-AML3 cell line (AID 2202232); conditions: CellTiter-Glo luminescence, 48 h; Potency: OCI-AML3 viability; series mostly up to 46 µM; note: nearly all actives have a fitted effect of over 35% in size
Method in brief: as §1

[4] = BET inhibitor-based combinations targeting novel dependencies in MECOM-rearranged (r) AML: MV-4-11 cell line (AID 2202233); conditions: MV-4-11 AML viability, CellTiter-Glo luminescence, 48 h; series mostly up to 46 µM; note: nearly all actives have a fitted effect of over 45% in size
Method in brief: (§2)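 First, 500 cells per well were seeded; next, drugs were pinned as 11-point doses; then plates sat 48 hr in the incubator; finally CellTiter-Glo was added and luminescence read, with AUC and Z-AUC computed.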

[5] = BET inhibitor-based combinations targeting novel dependencies in MECOM-rearranged (r) AML: UCSD-AML1 cell line (AID 2202235); conditions: UCSD-AML1 AML cells viability, CellTiter-Glo, 48 h; series mostly up to 46 µM; note: nearly all actives have a fitted effect of over 40% in size
Method in brief: as §2

[6] = BET inhibitor-based combinations targeting novel dependencies in MECOM-rearranged (r) AML: AML-194 cell line (AID 2202237; note: nearly all actives have a fitted effect of over 40% in size); conditions: AML-194 (MECOM-r AML) viability, CellTiter-Glo, 48 h; series mostly up to 46 µM
Method in brief: as §1

[7] = BET inhibitor-based combinations targeting novel dependencies in MECOM-rearranged (r) AML: AML-191 cell line (AID 2202236; note: nearly all actives have a fitted effect of over 35% in size); conditions: AML-191 viability, CellTiter-Glo luminescence, 48 h; series mostly up to 46 µM
Method in brief: as §1

[8] = BET inhibitor-based combinations targeting novel dependencies in MECOM-rearranged (r) AML: HNT-34 cell line (AID 2202234); conditions: HNT-34 AML viability, CellTiter-Glo luminescence, 48 h; series mostly up to 46 µM; note: nearly all actives have a fitted effect of over 35% in size
Method in brief: as §2
Potency is the fitted concentration of half-maximal effect.

Sequence of Cellular tumor antigen p53 (Homo sapiens) (P04637 whole entry, looked up): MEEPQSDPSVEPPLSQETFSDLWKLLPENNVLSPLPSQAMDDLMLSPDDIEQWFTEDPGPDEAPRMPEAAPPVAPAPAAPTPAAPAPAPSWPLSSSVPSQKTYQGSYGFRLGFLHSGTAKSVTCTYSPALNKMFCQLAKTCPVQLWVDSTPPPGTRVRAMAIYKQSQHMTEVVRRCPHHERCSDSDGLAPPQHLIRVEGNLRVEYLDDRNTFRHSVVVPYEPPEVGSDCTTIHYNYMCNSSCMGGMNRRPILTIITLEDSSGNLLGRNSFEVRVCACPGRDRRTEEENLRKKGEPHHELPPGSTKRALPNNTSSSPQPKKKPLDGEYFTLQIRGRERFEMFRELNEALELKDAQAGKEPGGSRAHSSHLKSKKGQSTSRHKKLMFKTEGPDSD

N#Cc1ccc(NC(=O)Nc2ccccc2Br)c2n[nH]nc12
active: Potency [3] 14.8 µM
inactive: activation [1] -2.35% | viability [2] 105% | Potency [4] | Potency [5] | Potency [6]

NCC1CCC(C(=O)O)CC1 (configuration not stated)
inactive: activation [1] 20.7% | viability [2] 115% | Potency [3] | Potency [4] | Potency [5] | Potency [7] | Potency [6]

COC(=O)[C@H](c1ccccc1Cl)N1CCc2sccc2C1
inactive: activation [1] 12.2% | viability [2] 110% | Potency [3] | Potency [8] | Potency [5] | Potency [7] | Potency [6]

O=[N+]([O-])c1cncn1CCN1CCOCC1
inactive: activation [1] -23.4% | viability [2] 112% | Potency [3] | Potency [8] | Potency [5] | Potency [7] | Potency [6]

Cc1cccc(N(C)C(=S)Oc2ccc3ccccc3c2)c1
inactive: activation [1] 2.82% and 1.76% | viability [2] 85.9% | Potency [3] | Potency [8] | Potency [5] | Potency [6]

CC(C)c1ccc2oc3nc(N)c(C(=O)O)cc3c(=O)c2c1
active: Potency [3] 14.8 µM | Potency [8] 14.8 µM
inactive: activation [1] 16.6% and 7.34% | viability [2] 106% | Potency [5]

C[C@H](CCC(=O)O)[C@H]1CCC2C3C[C@H](O)[C@@H]4C[C@H](O)CC[C@]4(C)C3CC[C@@]21C (some centres not stated)
inactive: activation [1] 10.8% | viability [2] 119% | Potency [4] | Potency [8] | Potency [5] | Potency [7] | Potency [6]

CC(S)C(=O)NCC(=O)O (configuration not stated)
active: Potency [3] 8.33 µM
inactive: activation [1] 9.72% | viability [2] 114% | Potency [8] | Potency [5] | Potency [6]

CC(=O)NC(CS)C(=O)O (configuration not stated)
inactive: activation [1] 60.6% | viability [2] 104% | Potency [4] | Potency [8] | Potency [5] | Potency [7] | Potency [6]

Cc1cc(O)c2c(c1)C(=O)c1cccc(O)c1C2=O
inactive: activation [1] 32.6% | viability [2] 116% | Potency [4] | Potency [8] | Potency [5] | Potency [7] | Potency [6]

O=C(O)c1nc(=O)[nH]c(=O)[nH]1
inactive: activation [1] 3.67% | viability [2] 105% | Potency [4] | Potency [8] | Potency [5] | Potency [7] | Potency [6]

C[C@]12CCC3c4ccc(O)cc4CCC3C1CCC2=O (some centres not stated)
active: Potency [5] 26.3 µM
inactive: activation [1] -0.196% | viability [2] 99.9% | Potency [3] | Potency [7] | Potency [6]

Cc1cc(=O)oc2cc(O)ccc12
inactive: activation [1] -17.5% and -1.39% | viability [2] 111% | Potency [3] | Potency [5] | Potency [7] | Potency [6]

CCN(c1ccccc1)c1cc(NC)[n+](C)c(C)n1
inactive: activation [1] 3.67% | viability [2] 117% | Potency [4] | Potency [8] | Potency [5] | Potency [7] | Potency [6]

Cc1ccc(/C=N/NC(=O)c2ccccc2Oc2ccccc2)o1
inactive: activation [1] -11.8% | viability [2] 107% | Potency [3] | Potency [7] | Potency [6]

CCC(=O)O[C@]1(C(=O)CCl)[C@@H](C)C[C@H]2[C@@H]3CCC4=CC(=O)C=C[C@]4(C)[C@@]3(F)[C@@H](O)C[C@@]21C
inactive: activation [1] 6.69% and -0.269% | viability [2] 97.3% | Potency [5]
active: Potency [4] 20.9 µM | Potency [8] 20.9 µM

C[C@]1(c2nc3c(C(N)=O)cccc3[nH]2)CCCN1
active: Potency [3] 8.33 µM
inactive: activation [1] 53.7% | viability [2] 113% | Potency [5] | Potency [7] | Potency [6]

CC(C)C[C@@H](C(=O)N[C@H](C(=O)OC1CCCC1)c1ccccc1)[C@H](O)C(=O)NO
inactive: activation [1] 10.8%
active: Potency [2] 14.8 µM | Potency [4] 3.32 µM | Potency [8] 18.6 µM | Potency [5] 20.9 µM | Potency [7] 20.9 µM

Cn1cc(-c2ccc3nnc(Sc4ccc5ncccc5c4)n3n2)cn1
inactive: activation [1] -0.663% | viability [2] 107% | Potency [3] | Potency [5] | Potency [7] | Potency [6]

CC[C@H](C=C[C@@H](C)[C@H]1CC[C@H]2[C@@H]3CC=C4C[C@@H](O)CC[C@]4(C)[C@@H]3CC[C@]12C)C(C)C
inactive: activation [1] -9.05% | viability [2] 107% | Potency [4] | Potency [8] | Potency [5] | Potency [7]

CCCNS(=O)(=O)Nc1ncnc(OCCOc2ncc(Br)cn2)c1-c1ccc(Br)cc1
inactive: activation [1] -5.9% | viability [2] 97.8% | Potency [3] | Potency [6]

CN1C(=O)C[C@H](C(=O)N[C@@H](Cc2cnc[nH]2)C(=O)N2CCC[C@@H]2C(N)=O)NC1=O
active: Potency [3] 18.6 µM
inactive: activation [1] 8.59% | viability [2] 98.4% | Potency [5]

C#CCC(Cc1cnc2nc(N)nc(N)c2n1)c1ccc(C(=O)N[C@@H](CCC(=O)O)C(=O)O)cc1 (some centres not stated)
active: Potency [2] 0.0019 µM | Potency [4] 0.0053 µM
inactive: activation [1] -21.3%

NC(=O)c1cccnc1
inactive: activation [1] -14.2% and 9.71% | viability [2] 106% | Potency [4] | Potency [8] | Potency [5] | Potency [7] | Potency [6]

COc1cccc2c1C(=O)c1c(O)c3c(c(O)c1C2=O)C[C@@](O)(C(=O)CO)C[C@@H]3O[C@H]1C[C@H](N)[C@H](O)[C@H](C)O1
active: Potency [1] 12.3 µM | Potency [2] 0.833 µM | Potency [3] 0.0468 µM | Potency [5] 0.0934 µM | Potency [7] 0.186 µM | Potency [6] 0.186 µM

CCc1cc(Nc2nccc(-c3c(-c4ccc(OC)c(C(=O)Nc5c(F)cccc5F)c4)nc4ccccn34)n2)c(OC)cc1N1CCC(N2CCN(S(C)(=O)=O)CC2)CC1
inactive: activation [1] 14.2% and 2.68% | viability [2] 113% | Potency [3]
active: Potency [5] 10.5 µM | Potency [7] 11.8 µM

CC(C)OC(=O)C(C(=O)OC(C)C)=C1SC=CS1
inactive: activation [1] 3.95% and 27.9% | viability [2] 105% | Potency [3] | Potency [8] | Potency [7]

COc1ccc(COc2cc3oc(=O)c4cc(C(C)O)ccc4c3cc2OC)cc1 (configuration not stated)
active: Potency [3] 14.8 µM | Potency [7] 20.9 µM
inactive: activation [1] 0.91% | viability [2] 86.4%

CCN(CC)CCCCNc1ncc2c(n1)N(C)C(=O)N(c1c(Cl)c(OC)cc(OC)c1Cl)C2
active: Potency [2] 18.6 µM | Potency [4] 14.8 µM | Potency [8] 10.5 µM
inactive: activation [1] -7.31%

CC1=C(/C=C/C(C)=C/C=C/C(C)=C\C(=O)O)C(C)(C)CCC1
inactive: activation [1] -30.1% | viability [2] 102% | Potency [5] | Potency [6]
active: Potency [3] 0.742 µM | Potency [7] 5.25 µM

Nc1ncnc2c1nc(Cl)n2[C@@H]1O[C@H](CO)[C@@H](O)[C@@H]1O
active: Potency [2] 11.8 µM | Potency [4] 5.25 µM | Potency [8] 2.95 µM | Potency [5] 5.9 µM | Potency [7] 3.72 µM | Potency [6] 2.63 µM
inactive: activation [1] -2.08%

O=C(NOCC(O)CO)c1cc(Br)c(F)c(F)c1Nc1ccc(I)cc1F (configuration not stated)
active: Potency [4] 0.209 µM | Potency [8] 1.05 µM
inactive: activation [1] 6.51% | viability [2] 95.8%

C#CCN[C@@H]1CCc2ccccc21
inactive: activation [1] -13.4% and -11.3% | viability [2] 116% | Potency [4] | Potency [8] | Potency [5] | Potency [7] | Potency [6]

CC(=O)OC1C(C)OC(Oc2c(-c3ccc(O)cc3)oc3cc(O)cc(O)c3c2=O)C(O)C1OC(C)=O (configuration not stated)
inactive: activation [1] 34.7% | viability [2] 114% | Potency [3] | Potency [8] | Potency [5] | Potency [6]

CC(C)C[C@H](CC(=O)O)C(=O)N[C@@H](Cc1c[nH]c2ccccc12)C(=O)N[C@@H](C)c1ccccc1
inactive: activation [1] -21.8% | viability [2] 104% | Potency [4]

Oc1ccc(OCc2ccccc2)cc1
inactive: activation [1] -16.4% and -11.2% | viability [2] 81.8%
active: Potency [4] 9.34 µM

Cc1cc2c(cc1CC(=O)c1sccc1S(=O)(=O)Nc1onc(C)c1Cl)OCO2
inactive: activation [1] -10% and -11% | viability [2] 68.3% | Potency [4] | Potency [8] | Potency [5] | Potency [7]

COc1cc2nccc(Oc3ccc(NC(=O)Nc4ccc(F)cc4F)c(F)c3)c2cc1OC
inactive: activation [1] 5.39% | viability [2] 108%
active: Potency [4] 0.0934 µM | Potency [8] 1.66 µM | Potency [5] 2.09 µM

CN(C)c1ccc2nc3ccc(=[N+](C)C)cc-3sc2c1
active: Potency [1] 17.4 µM | Potency [2] 5.9 µM | Potency [3] 5.25 µM | Potency [8] 7.42 µM | Potency [5] 9.34 µM | Potency [6] 4.68 µM

CN1c2cc(O)c(N=NC(N)=O)cc2CC1S(=O)(=O)O (configuration not stated)
inactive: activation [1] 16.4% | viability [2] 89.9% | Potency [3] | Potency [5] | Potency [7] | Potency [6]

Cc1ccc(-n2nc(C(C)(C)C)cc2NC(=O)Nc2ccc(OCCN3CCOCC3)c3ccccc23)cc1
active: Potency [3] 18.6 µM | Potency [7] 18.6 µM
inactive: activation [1] 23.4% | viability [2] 102% | Potency [5] | Potency [6]

COc1cc(C(C)C)c(Oc2cnc(NC(CO)CO)nc2N)cc1I
inactive: activation [1] -13.5% | viability [2] 99.2% | Potency [3] | Potency [5] | Potency [7] | Potency [6]

O=C(O)C(O)Cc1ccc(O)c(O)c1 (configuration not stated)
inactive: activation [1] -12.6% | viability [2] 99.8% | Potency [4] | Potency [8] | Potency [5] | Potency [7] | Potency [6]

O=C(O)c1ccc(-n2nc(-c3ccccc3O)nc2-c2ccccc2O)cc1
active: Potency [2] 20.9 µM | Potency [3] 14.8 µM
inactive: activation [1] -1.69% and -24.7% | Potency [5]

CCCc1nc2c(C)cc(-c3nc4ccccc4n3C)cc2n1Cc1ccc(-c2ccccc2C(=O)O)cc1
inactive: activation [1] -6.69% and 11.8% | viability [2] 120% | Potency [4] | Potency [8] | Potency [5] | Potency [7] | Potency [6]

CCOC(=O)c1ccc(OC(=O)CCCCCN=C(N)N)cc1
inactive: activation [1] 31% | viability [2] 106% | Potency [3] | Potency [5] | Potency [7] | Potency [6]
